Assay results from PubChem BioAssay AID488857 (Sanford-Burnham Center for Chemical Genomics, 2010).
About 560 (40%) of roughly 1,400 compounds were called active.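 Rule for the calls: active = mean inhibition over duplicate tests at 10 µM above 50%; inactive = the rest.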 So high a share suggests a set chosen from earlier hits. Some of the results follow.

Assay: ASC/caspase-1 reporter retest in S. cerevisiae at one dose, specificity check for NALP1 project (AID 488857)
Conditions: S. cerevisiae ASC/Caspase-1, beta-galactosidase luminescence, 24 h; at 10 µM; active compounds read high

inhibition, inactive:
O=C(Nc1cccc(F)c1)c1ccc(CSc2ccccc2)o1 37.5%
C/C(=N/N=C1\SCC(=O)N1c1ccccc1)c1ccc(C)cc1 39.4%
CCOCC(O)CNC(=O)c1ccc(OC2CCN(C(=O)c3cccnc3)CC2)cc1 (configuration not stated) 29.2%
COc1ccc(N2C(=O)C(Cl)=C(Nc3c(C)n(C)n(-c4ccccc4)c3=O)C2=O)cc1 29.6%
C/C(=N\NC(=O)Nc1ccccc1)c1ccccc1 41.4%
O=[N+]([O-])c1ccc(-c2ccn[nH]2)o1 36%
CC(C)NCCCCOc1cccc(Br)c1 45.5%
O=C(O)c1ccc2c(c1)N(Cc1cccc(F)c1)C(=O)CS2 19.6%
CSc1ccc(C(=O)C2CCCN(C(=O)c3ccc4c(c3)no[n+]4[O-])C2)cc1 (configuration not stated) 19.9%
CCN(CC)S(=O)(=O)c1ccc2[nH]c(=O)cc(C(=O)Nc3ccc(C)c(S(=O)(=O)N(CC)CC)c3)c2c1 25.1%
CSc1ccccc1NC(=O)Nc1ccccc1Cl 49.8%
Oc1c(CN2CCCCC2)cc(Br)c2cccnc12 49%
CCOC(=O)c1[nH]c2ccc(Br)cc2c1NC(=O)CCN1CCC(C)CC1 40%
CCCCCCC1CCC(C(=O)Nn2c(C)nc3ccccc3c2=O)CC1 (configuration not stated) 49%
Fc1ccc(N2CCN(Cc3cnc(Oc4ccc(Br)cc4)s3)CC2)cc1 14.7%
COc1ccc(CCNC(=O)c2sc3cc(C)ccc3c2Cl)cc1 43.6%
Cc1ccc(NC(=O)CNc2ccc(OC(C)C)cc2)cc1 39.6%
COC(=O)c1cc(OC)c(OC)cc1NC(=S)N1CCN(c2ccccc2)CC1 39.1%
CCOC(=O)c1cc([N+](=O)[O-])c([N+](=O)[O-])cc1NC(C)=O 22.4%
C=CCn1c(=O)c2ccc(C(=O)NCc3ccccc3)cc2n(Cc2ccccc2Cl)c1=O 36.4%
CC1(C)Cc2c(c(N3CCOCC3)nc3sc4c(NCCN5CCOCC5)nnnc4c23)CS1 37.6%
CCCCNc1nc2ccccc2[nH]1 31.2%
COC(=O)c1ccccc1NC(=O)C1CCN(C(=O)c2cc(OC)cc(OC)c2)CC1 34.1%
Cc1cccnc1NC(=O)c1ccccc1NC(=O)C(C)(C)C 41.2%
CCOc1ccc(CNC(=O)c2cc3oc4ccccc4c3n2C)cc1 32.7%
COc1ccc(OCC(=O)NC(=S)N2CCCc3ccccc32)cc1 37.9%
N/C(Cc1ccc(Cl)cc1)=N\OC(=O)C1CCCCC1 47.5%
COc1cccc(/C=N/NC(=O)CCc2c(C)n[nH]c2C)c1 30.6%
Clc1ccc(OCCCN2CCCC2)cc1Cl 40%
O=C(NC(=S)NCCCN1CCOCC1)c1ccc([N+](=O)[O-])cc1 37%

inhibition, active:
N#CC(C#N)=C(Nc1ccc(F)cc1)SCc1cccc(Br)c1 83.2%
COc1ccccc1NC1=C(N2CCCCC2)C(=O)c2ccccc2C1=O 81.7%
CCN1/C(=C/c2ccc3cc(C)ccc3[n+]2CC)Sc2ccccc21 100%
O=C(/C=C/c1ccccn1)c1ccc(Br)cc1O 85.5%
COc1cc(C)ccc1OCCOCCOc1ccc([N+](=O)[O-])cc1 65.2%
Cc1c(Cl)sn(-c2ccc(Cl)cc2)c1=O 84.5%
CN(C)C(C)(C)C#CCC(c1ccccc1)c1ccccc1 55%
Cc1ccc(CN2CCN(/N=C/c3ccc(C(F)(F)F)cc3)CC2)c(C)c1 50.5%
OC(COc1ccc2c(c1)CCC2)CN1CCN(c2ccccc2F)CC1 (configuration not stated) 78%
Cc1cc(OCCN2CCCC2)cc(C(C)C)c1 53.9%
COc1ccc(-c2nc(N)n(S(=O)(=O)c3ccc(C)cc3)n2)cc1 63.5%
C=CCNc1oc(COc2ccc(C)cc2)nc1C#N 56.6%
CN(C)CCCN(C(=O)CCOc1ccccc1)c1nc2c(F)cccc2s1 56%
O=C(CN1CCSC1=NCc1ccccc1)c1ccc(Cl)c(Cl)c1 61%
Cc1ccc(Nc2cc(C)nc(NCc3ccccc3)n2)cc1 61.2%
COc1ccc(CCNCc2ccc(OCc3ccccc3)cc2)cc1 80.8%
O=C(NCc1ccc(F)cc1)c1cc(-c2ccco2)on1 52.4%
